Experimental data from the supplement of paper PMC10849652.
Targets with a hit are over-represented here; the source holds about 7,900 in all. About 0.6% of all pairs of compound and target were hits.

Tests used:
Assay in all cases: log2 fold change, soluble protein after heating vs DMSO (PISA); higher = thermal stabilisation; K562 cells, 10 uM, 30 min; active = over 0.2 and 3.5 SD of the protein, either way, in both replicates (recomputed)
[1] = compound: CC[C@@H]1C(=O)N(C)c2cnc(Nc3ccc(C(=O)NC4CCN(C)CC4)cc3OC)nc2N1C1CCCC1
Outline: (§1)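 For each measurement, 10 μM compound was applied for 30 min to K562 cells at 2×10^6 cells/mL. Aliquots were heated for 3 min across 48°C-58°C, pooled, and extracted in PBS with 0.5% NP-40 at 4°C; the supernatant after 21,000xg for 90 min was soluble protein. This was quantified by TMTpro 16plex LC-MS/MS with channel sums equalised, and thermal stability was reported relative to control samples from duplicates, on a log2 fold-change scale.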

volasertib = compound: CC[C@@H]1C(=O)N(C)c2cnc(Nc3ccc(C(=O)N[C@H]4CC[C@H](N5CCN(CC6CC6)CC5)CC4)cc3OC)nc2N1C(C)C [volasertib]
Outline: as §1

[2] = compound: CC[C@H](C)N1C=C(C2=C(C=C(C=C21)C3=CN=C(C=C3)N4CCNCC4)C(=O)NCC5=C(C=C(NC5=O)C)C)C
Outline: as §1

epoxomicin = compound: CC[C@H](C)[C@@H](C(=O)N[C@@H]([C@@H](C)O)C(=O)N[C@@H](CC(C)C)C(=O)[C@]1(CO1)C)NC(=O)[C@H]([C@@H](C)CC)N(C)C(=O)C [epoxomicin]
Outline: as §1

[3] = compound: CCn1c(C(=O)N(C2CC2)C2CC2)cc2c3c(ncn3C)c(Nc3cc(C)n(C)n3)nc21
Outline: as §1

[4] = compound: CCn1cc(-c2ccnc3[nH]c(-c4cccc(CN(C)C)c4)cc23)c(-c2ccc(NC(=O)N(C)C)cc2)n1
Outline: as §1

rosiglitazone = compound: CN(CCOC1=CC=C(C=C1)C[C@H]2C(=O)NC(=O)S2)C3=CC=CC=N3 (racemic) [rosiglitazone]
Outline: as §1

[5] = compound: CN1C2=C(C3=C1C(=O)N(N=C3)CC4=CC(=CC=C4)N)SC(=C2)S(=O)C
Outline: as §1

[6] = compound: CN1CCC(CNc2ccc3ncc(-c4cccc(OC(F)(F)F)c4)n3n2)CC1
Outline: as §1

[7] = compound: CN(C)CC(=O)Nc1ccc2[nH]c(=O)c3ccccc3c2c1
Outline: as §1

Measured: log2 fold change

MLX (UniProt Q9UH92)
active: volasertib -0.734
inactive: [1] 0.047 | [2] -0.007 | epoxomicin 0.162 | [3] -0.04 | [4] 0 | rosiglitazone 0.052 | [5] 0.142 | [6] -0.315

NIPSNAP3B (UniProt Q9BS92)
inactive: [1] -0.238 | volasertib -0.028 | [2] 0.039 | [3] -0.039 | [4] -0.019 | [7] -0.088 | rosiglitazone -0.069 | [5] -0.176 | [6] 0.073

NAA11 (UniProt Q9BSU3)
inactive: [1] -0.013 | volasertib -0.041 | [2] 0.044 | epoxomicin 0.063 | [3] 0.015 | [7] -0.114 | rosiglitazone -0.053 | [5] 0.001

MRPS26 (UniProt Q9BYN8)
inactive: [1] 0.011 | volasertib -0.094 | epoxomicin 0.033 | [3] -0.094 | [4] -0.023 | [7] 0.003 | rosiglitazone 0.053 | [5] 0.052 | [6] -0.092

NACC1 (UniProt Q96RE7)
active: volasertib -0.616
inactive: [1] -0.32 | [2] 0.112 | epoxomicin 0.002 | [3] -0.079 | [4] -0.022 | [7] 0.033 | rosiglitazone 0.095 | [5] 0 | [6] -0.259

NME2P1 (UniProt O60361)
inactive: [1] 0.117 | volasertib 0.03 | [2] -0.177 | epoxomicin 0.033 | [3] -0.162 | [4] 0.198 | [7] -0.021 | rosiglitazone 0.166 | [6] -0.074

MRFAP1 (UniProt Q9Y605)
UniProt Q9Y605, sequence (Q9Y605 whole entry, looked up): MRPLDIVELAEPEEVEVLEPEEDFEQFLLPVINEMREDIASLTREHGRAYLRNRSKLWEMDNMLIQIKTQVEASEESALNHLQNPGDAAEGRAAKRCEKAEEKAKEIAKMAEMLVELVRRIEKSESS
inactive: [1] -0.107 | volasertib -0.386 | [2] 0 | [3] 0.029 | [4] 0.022 | [7] 0.242 | rosiglitazone 0.048 | [5] -0.08 | [6] -0.032

NA (UniProt B2RBV5)
inactive: [1] 0.135 | volasertib 0.163 | [2] 0.049 | [4] 0.128 | rosiglitazone -0.009 | [6] -0.08
active: epoxomicin 0.593

MRPS12 (UniProt O15235)
inactive: [1] -0.043 | volasertib -0.024 | [2] 0.077 | epoxomicin -0.001 | [3] -0.04 | [4] -0.072 | [7] -0.103 | rosiglitazone 0.063 | [5] 0.091 | [6] -0.014

MTHFD1, A0A384N5Y3
inactive: [1] -0.152 | volasertib -0.011 | [2] 0.065 | epoxomicin 0.002 | [4] -0.113 | [7] 0.045 | rosiglitazone 0.023 | [5] -0.084 | [6] -0.081

NEK3 (UniProt P51956)
active: [6] -0.465
inactive: [1] -0.046 | volasertib -0.162 | [2] 0.167 | epoxomicin 0.067 | [3] -0.024 | [4] -0.125 | [7] 0.014 | [5] 0.002

MT-ATP6 (UniProt P00846)
inactive: [1] 0.043 | volasertib -0.091 | [2] -0.057 | epoxomicin 0.105 | [3] -0.053 | [4] -0.152 | [7] -0.095 | rosiglitazone 0.502 | [5] -0.239 | [6] -0.16

NAGPA (UniProt Q9UK23)
UniProt Q9UK23, sequence (Q9UK23 whole entry, looked up): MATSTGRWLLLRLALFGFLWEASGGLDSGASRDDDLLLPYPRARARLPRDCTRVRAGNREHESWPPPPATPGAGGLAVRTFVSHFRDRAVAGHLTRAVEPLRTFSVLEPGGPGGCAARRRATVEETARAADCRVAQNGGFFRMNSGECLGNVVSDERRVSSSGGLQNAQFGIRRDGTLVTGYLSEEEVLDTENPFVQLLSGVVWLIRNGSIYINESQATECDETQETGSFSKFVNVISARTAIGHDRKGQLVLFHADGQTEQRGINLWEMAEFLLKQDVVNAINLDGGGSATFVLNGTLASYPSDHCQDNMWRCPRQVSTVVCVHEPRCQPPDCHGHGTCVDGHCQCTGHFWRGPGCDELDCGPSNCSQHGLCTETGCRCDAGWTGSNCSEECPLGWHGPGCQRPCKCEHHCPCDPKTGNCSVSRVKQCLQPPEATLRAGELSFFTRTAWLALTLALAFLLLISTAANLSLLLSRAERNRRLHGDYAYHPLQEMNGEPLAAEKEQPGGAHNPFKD
active: volasertib 0.555
inactive: [1] 0.213 | [2] -0.065 | epoxomicin 0.071 | [3] -0.022 | [4] 0.084 | rosiglitazone -0.061 | [5] -0.084 | [6] -0.083

MSANTD2 (UniProt Q6P1R3)
UniProt Q6P1R3, sequence (Q6P1R3 whole entry, looked up): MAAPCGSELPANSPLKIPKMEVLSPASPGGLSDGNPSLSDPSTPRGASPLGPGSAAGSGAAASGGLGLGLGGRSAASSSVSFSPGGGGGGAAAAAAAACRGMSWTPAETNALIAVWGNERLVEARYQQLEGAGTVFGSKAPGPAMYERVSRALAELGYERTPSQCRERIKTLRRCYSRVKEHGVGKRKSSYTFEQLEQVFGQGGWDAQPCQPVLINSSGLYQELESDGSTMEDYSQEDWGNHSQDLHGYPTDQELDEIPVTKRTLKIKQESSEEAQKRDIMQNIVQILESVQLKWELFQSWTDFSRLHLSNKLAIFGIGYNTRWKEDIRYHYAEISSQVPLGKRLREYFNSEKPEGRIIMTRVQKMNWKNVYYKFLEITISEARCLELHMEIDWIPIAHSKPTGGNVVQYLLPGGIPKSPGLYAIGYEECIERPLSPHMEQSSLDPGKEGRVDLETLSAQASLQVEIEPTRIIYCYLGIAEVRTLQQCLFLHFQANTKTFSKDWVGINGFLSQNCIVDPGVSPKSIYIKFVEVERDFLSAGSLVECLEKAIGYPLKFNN
inactive: [1] -0.071 | epoxomicin -0.273 | [7] 0.004 | [5] 0.13

MITF (UniProt O75030)
inactive: [1] 0.014 | [2] 0.02 | [3] -0.051 | [4] 0.044 | [7] -0.231 | [6] -0.046

MPHOSPH8 isoform 2 (UniProt Q99549)
inactive: volasertib 0.012 | epoxomicin 0.16 | [7] -0.093 | [5] 0.058

NAP1L1 (UniProt B7Z9C2)
inactive: [1] -0.118 | [2] -0.008 | [3] -0.132 | [4] 0 | [7] -0.244 | rosiglitazone 0.146 | [5] -0.053 | [6] -0.152

NDFIP1 (UniProt Q9BT67)
inactive: [1] 0.211 | [2] -0.2 | epoxomicin 0.102 | [3] 0.056 | [4] 0.224 | [7] 0.152 | rosiglitazone 0.108 | [5] 0.175 | [6] -0.062

OPHN1 (UniProt O60890)
inactive: [1] 0.036 | [2] -0.016 | epoxomicin 0.043 | [3] -0.019 | [4] -0.143 | rosiglitazone 0.121 | [5] 0.108 | [6] -0.095

NELFCD (UniProt Q8IXH7)
UniProt Q8IXH7, sequence (Q8IXH7 whole entry, looked up): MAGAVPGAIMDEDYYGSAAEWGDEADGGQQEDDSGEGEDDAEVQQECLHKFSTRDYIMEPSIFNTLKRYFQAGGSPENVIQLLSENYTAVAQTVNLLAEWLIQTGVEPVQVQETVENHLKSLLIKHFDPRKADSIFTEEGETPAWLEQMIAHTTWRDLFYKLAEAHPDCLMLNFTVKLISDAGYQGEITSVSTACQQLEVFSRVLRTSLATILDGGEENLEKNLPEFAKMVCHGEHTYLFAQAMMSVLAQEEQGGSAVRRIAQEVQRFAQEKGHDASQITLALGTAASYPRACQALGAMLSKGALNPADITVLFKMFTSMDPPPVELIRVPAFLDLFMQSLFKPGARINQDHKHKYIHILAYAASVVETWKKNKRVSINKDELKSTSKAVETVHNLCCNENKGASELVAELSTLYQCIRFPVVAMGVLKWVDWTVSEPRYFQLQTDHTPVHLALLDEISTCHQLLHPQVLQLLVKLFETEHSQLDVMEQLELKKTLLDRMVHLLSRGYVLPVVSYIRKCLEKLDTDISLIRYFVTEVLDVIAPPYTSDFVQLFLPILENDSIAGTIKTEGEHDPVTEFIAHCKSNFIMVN
inactive: [2] 0.244 | epoxomicin -0.052 | [3] -0.044 | [4] -0.113 | [7] 0.298 | rosiglitazone 0.015 | [5] -0.05 | [6] 0.226
active: volasertib -0.562

MXRA7 isoform 3 (UniProt P84157)
inactive: volasertib -0.01

OAF (UniProt Q86UD1)
inactive: [3] -0.087

NECTIN2 isoform 2 (UniProt Q92692)
inactive: [1] 0.175 | [2] 0.106 | epoxomicin -0.132 | [3] 0.05 | [4] -0.104 | [7] -0.063 | rosiglitazone -0.151 | [5] -0.146 | [6] 0.318

NCOA5 (UniProt Q9HCD5)
inactive: volasertib 0.072 | [2] -0.019 | [3] 0.026 | [4] 0.038 | [5] 0.187 | [6] 0.036

MOB3B (UniProt Q86TA1)
inactive: [2] -0.045 | [3] 0.149 | [4] -0.016 | [7] 0.034 | rosiglitazone 0.202 | [6] -0.159
active: volasertib -0.633

MYO19 (UniProt Q96H55)
UniProt Q96H55, sequence (Q96H55 whole entry, looked up): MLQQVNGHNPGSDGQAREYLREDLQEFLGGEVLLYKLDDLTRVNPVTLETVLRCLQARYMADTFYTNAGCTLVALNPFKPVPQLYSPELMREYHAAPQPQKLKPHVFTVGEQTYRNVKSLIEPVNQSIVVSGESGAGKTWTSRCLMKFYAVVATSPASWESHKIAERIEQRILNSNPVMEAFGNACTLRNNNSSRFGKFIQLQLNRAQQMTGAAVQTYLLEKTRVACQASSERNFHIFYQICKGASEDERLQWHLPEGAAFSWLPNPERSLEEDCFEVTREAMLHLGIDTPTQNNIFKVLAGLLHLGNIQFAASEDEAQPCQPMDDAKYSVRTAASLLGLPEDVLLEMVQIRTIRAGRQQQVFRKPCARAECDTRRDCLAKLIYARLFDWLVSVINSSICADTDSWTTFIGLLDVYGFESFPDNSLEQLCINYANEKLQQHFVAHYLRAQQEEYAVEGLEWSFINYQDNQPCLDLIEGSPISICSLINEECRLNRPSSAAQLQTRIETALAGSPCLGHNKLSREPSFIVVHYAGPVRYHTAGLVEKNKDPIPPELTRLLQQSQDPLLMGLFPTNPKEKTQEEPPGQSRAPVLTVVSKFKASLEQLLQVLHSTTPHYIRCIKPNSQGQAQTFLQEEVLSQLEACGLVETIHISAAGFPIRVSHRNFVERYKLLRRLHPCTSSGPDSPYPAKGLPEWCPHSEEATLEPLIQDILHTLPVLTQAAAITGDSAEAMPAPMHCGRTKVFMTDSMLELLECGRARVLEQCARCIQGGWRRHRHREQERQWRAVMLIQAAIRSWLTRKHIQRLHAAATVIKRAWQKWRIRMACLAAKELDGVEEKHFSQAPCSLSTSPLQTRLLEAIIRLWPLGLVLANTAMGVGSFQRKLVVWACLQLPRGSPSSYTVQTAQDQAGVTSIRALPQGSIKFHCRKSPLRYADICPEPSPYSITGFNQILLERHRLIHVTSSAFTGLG
inactive: volasertib 0.007 | [2] 0.011 | epoxomicin 0.097 | [3] -0.138 | [4] -0.215 | [7] -0.081 | rosiglitazone 0.121 | [5] 0.076 | [6] 0.404

MRM2 (UniProt Q9UI43)
inactive: volasertib -0.083 | [2] 0.008 | [3] 0.065 | [7] -0.122 | [5] -0.042

NUMBL (UniProt Q9Y6R0)
inactive: volasertib 0.019 | [2] 0.073 | epoxomicin -0.01 | [3] 0.023 | [4] 0.007 | [7] -0.023 | rosiglitazone -0.051 | [5] 0.041 | [6] -0.259

OGFOD2 (UniProt Q6N063)
inactive: [1] -0.007 | [2] -0.019 | epoxomicin 0.08 | [3] -0.033 | [7] 0.035 | rosiglitazone -0.027 | [5] 0.147 | [6] -0.112
active: [4] -0.372

NOS1AP (UniProt O75052)
inactive: [1] 0.092 | volasertib 0.035 | epoxomicin 0.056 | [3] 0.04 | [7] 0.225 | rosiglitazone -0.001

NUDT7 (UniProt P0C024)
inactive: [2] 0.187 | epoxomicin -0.067 | [3] 0.058 | [4] -0.055 | rosiglitazone 0.038 | [6] 0.322

NOLC1 isoform 3 (UniProt Q14978)
inactive: [3] -0.275

NA, A0A1W2PSA9
inactive: [4] 0.08 | [5] 0.279 | [6] 0.057

MYH16 (UniProt Q9H6N6)
UniProt Q9H6N6, sequence (Q9H6N6 whole entry, looked up): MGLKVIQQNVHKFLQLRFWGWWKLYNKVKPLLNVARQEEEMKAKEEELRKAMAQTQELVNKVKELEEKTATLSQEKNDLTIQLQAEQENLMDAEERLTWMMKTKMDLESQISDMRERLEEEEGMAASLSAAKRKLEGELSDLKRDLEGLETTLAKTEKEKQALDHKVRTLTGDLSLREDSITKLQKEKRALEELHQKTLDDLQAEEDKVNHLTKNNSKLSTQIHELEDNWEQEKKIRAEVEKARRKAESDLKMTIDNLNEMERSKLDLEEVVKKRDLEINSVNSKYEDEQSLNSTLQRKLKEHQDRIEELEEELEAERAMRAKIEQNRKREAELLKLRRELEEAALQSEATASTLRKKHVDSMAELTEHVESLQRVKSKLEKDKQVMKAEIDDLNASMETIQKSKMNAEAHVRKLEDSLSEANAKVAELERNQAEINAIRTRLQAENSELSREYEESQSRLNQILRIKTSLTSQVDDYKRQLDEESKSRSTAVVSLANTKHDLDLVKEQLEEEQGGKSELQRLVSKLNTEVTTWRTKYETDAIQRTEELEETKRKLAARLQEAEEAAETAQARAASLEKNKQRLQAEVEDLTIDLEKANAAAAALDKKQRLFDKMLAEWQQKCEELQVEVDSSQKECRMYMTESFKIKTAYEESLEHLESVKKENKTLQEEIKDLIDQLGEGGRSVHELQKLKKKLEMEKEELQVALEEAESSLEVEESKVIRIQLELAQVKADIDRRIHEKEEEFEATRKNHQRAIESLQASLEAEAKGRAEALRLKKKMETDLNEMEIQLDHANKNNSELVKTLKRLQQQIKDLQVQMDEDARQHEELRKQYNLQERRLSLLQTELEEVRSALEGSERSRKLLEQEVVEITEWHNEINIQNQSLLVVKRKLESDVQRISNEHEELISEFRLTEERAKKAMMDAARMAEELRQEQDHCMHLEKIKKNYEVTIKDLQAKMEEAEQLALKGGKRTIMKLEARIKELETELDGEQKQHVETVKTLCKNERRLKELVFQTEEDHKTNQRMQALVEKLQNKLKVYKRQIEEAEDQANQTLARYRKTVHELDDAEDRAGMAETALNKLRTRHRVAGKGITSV
inactive: volasertib 0.077 | [2] 0.156 | [3] 0.029 | [4] -0.067 | [7] 0.011 | rosiglitazone 0.065 | [6] 0.26

NIPSNAP2 (UniProt C9J7B1)
inactive: rosiglitazone -0.065

MORC2 (UniProt Q9Y6X9)
active: volasertib -0.8
inactive: epoxomicin 0.118 | [3] -0.347 | rosiglitazone 0.106

NEU3 isoform 2 (UniProt Q9UQ49)
inactive: volasertib -0.158 | [3] -0.074

NKTR (UniProt P30414)
inactive: volasertib -0.152 | [3] -0.102 | rosiglitazone 0.39

OSBPL2 (UniProt Q9H1P3)
inactive: volasertib 0.025

MT-ND2 (UniProt P03891)
inactive: volasertib -0.021 | [2] -0.113 | [3] -0.007 | [4] 0.106 | [7] 0.195 | rosiglitazone 0.04 | [5] -0.13 | [6] 0.033

MOB2 isoform 3 (UniProt Q70IA6)
inactive: volasertib -0.231 | [2] 0.207 | epoxomicin -0.193 | [3] -0.036 | [4] -0.029 | rosiglitazone -0.004 | [6] -0.103

NA isoform 3 (UniProt Q4G0T1)
inactive: volasertib -0.051 | [2] 0.026 | [3] 0.004 | [7] -0.019 | rosiglitazone 0.008 | [5] -0.008

MLH1 (UniProt P40692)
UniProt P40692, sequence (P40692 whole entry, looked up): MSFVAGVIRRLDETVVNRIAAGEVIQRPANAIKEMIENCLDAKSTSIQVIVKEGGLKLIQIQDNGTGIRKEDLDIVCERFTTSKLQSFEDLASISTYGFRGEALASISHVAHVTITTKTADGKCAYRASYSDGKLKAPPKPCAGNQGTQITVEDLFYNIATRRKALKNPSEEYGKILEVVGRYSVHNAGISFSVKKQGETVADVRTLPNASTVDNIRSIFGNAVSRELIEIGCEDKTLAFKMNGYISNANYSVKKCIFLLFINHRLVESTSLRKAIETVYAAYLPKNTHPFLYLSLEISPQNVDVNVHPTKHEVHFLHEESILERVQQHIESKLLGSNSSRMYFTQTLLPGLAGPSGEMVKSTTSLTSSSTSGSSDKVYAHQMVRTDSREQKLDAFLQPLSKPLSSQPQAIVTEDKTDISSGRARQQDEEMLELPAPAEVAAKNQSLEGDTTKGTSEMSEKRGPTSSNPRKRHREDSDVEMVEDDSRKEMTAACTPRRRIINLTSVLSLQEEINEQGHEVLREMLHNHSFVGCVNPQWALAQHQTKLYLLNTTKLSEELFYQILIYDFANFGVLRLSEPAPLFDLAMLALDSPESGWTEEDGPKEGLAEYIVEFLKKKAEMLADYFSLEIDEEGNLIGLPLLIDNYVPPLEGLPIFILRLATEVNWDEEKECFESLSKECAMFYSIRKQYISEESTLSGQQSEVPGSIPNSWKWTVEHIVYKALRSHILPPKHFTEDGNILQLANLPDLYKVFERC
inactive: volasertib -0.385 | epoxomicin 0.11 | [4] 0.073 | rosiglitazone 0.264 | [5] 0.268 | [6] 0.112

NRGN (UniProt Q92686)
UniProt Q92686, sequence (Q92686 whole entry, looked up): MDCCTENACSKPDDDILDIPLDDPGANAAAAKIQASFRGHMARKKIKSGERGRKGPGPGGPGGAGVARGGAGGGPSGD
inactive: volasertib 0.052 | [2] -0.088 | epoxomicin 0.162 | [3] 0.021 | [4] 0.14 | rosiglitazone 0.127 | [6] -0.547

MYSM1 (UniProt Q5VVJ2)
inactive: [1] -0.17 | rosiglitazone 0.157

NCK1 (UniProt P16333)
inactive: volasertib -0.306 | [2] 0.109 | epoxomicin -0.053 | [3] -0.312 | [7] 0.044 | rosiglitazone 0.223 | [5] 0.027

NDUFA7 (UniProt M0R0N0)
inactive: [3] -0.017 | [7] -0.092 | rosiglitazone 0.081

PAFAH2 (UniProt Q99487)
inactive: volasertib -0.058 | [3] -0.328 | [7] 0.005 | rosiglitazone 0.082 | [5] -0.059

MTFR1L (UniProt Q9H019)
UniProt Q9H019, sequence (Q9H019 whole entry, looked up): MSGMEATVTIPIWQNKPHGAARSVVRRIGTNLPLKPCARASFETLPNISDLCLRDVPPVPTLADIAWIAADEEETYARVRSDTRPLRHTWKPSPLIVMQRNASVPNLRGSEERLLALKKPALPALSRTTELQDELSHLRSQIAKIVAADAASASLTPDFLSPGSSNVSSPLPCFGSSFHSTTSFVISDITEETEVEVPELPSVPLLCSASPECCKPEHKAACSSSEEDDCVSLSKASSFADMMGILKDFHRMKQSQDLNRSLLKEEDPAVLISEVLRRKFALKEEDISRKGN
active: volasertib -0.586
inactive: [2] 0.036 | epoxomicin 0.023 | [3] -0.145 | [4] -0.186 | [7] 0.08 | rosiglitazone -0.019 | [5] 0.013 | [6] -0.296

NA, A0A2R8Y3M9
inactive: volasertib -0.134 | [2] 0.014 | [4] -0.015 | rosiglitazone 0.117 | [5] 0.376 | [6] 0.005

NA (UniProt J3KR12)
inactive: [2] -0.021 | epoxomicin 0.079 | rosiglitazone 0.148

NA, A0A494C071
active: [1] -1.54 | [6] -1.73
inactive: [2] 0.38 | epoxomicin -0.11 | [4] 0.189 | [7] -0.122 | rosiglitazone 0.125 | [5] -0.028
